# Test system: RARa homodimer (NR concentration 270 nM)
# Test: PBM binding z-score (relative to random genomic background probes); higher = stronger binding; sequences stand for … in GC…GCGATTGACAGCGTAGAATGAAGG
# Outline: (§1)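 The probes on custom Agilent 4×180K protein-binding microarrays were double-stranded, with 34-nt variable regions bearing direct-repeat seeds, single-nucleotide variants, half-site ablations and random human genomic background sequences. Incubation lasted 1 h with ligand-free nuclear receptor dimers in PBS pH 7.4, 2% milk, 0.02% Triton X-100, 1 mM DTT, 0.2 mg/mL BSA and 0.4 mg/ml salmon testes DNA. Antibodies against each partner (one per run) detected bound dimers, and fluorescence scans were regression-normalized. Binding z-scores take the random background probes as reference.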
row,Sequence,PBM binding z-score
1,GGAACGAGGGCAAAGCTGATAGCATCTGTCGACG,-0.822
2,CCTAGCAGGACAATCTGGGTCACTCAAGGCTTGA,-0.343
3,CGAACGAGGGCATGAGTCGATAGCAAATGCCGAT,-0.456
4,TAGCCTAGGTCATGCGGGCCAGTAAAGTGTCGGC,-0.385
5,CGTTACGGGTCACTGACAGGTTATAGCATTTGGA,0.338
6,AGAATCAGGTTACCAAAGATCAGGGAAACGCTTG,-0.131
7,CCTACTGGGCCAAAAAGGTCATCGATGCCGATAA,2.06
8,ATATGTACGTTAAGGGTCATTCAGGTTGGTTCGC,1.35
9,TCTCGGAGGATACGAAGGTCAGAGCTTTCCAGAG,-0.378
10,TCATATAGGTAAAGGTGAAAGTGGAACGATATGA,0.548
11,CCTGCTAGGTCAATGGCCAGCTAAAGCAGCTCGC,-0.563
12,TCGGACAGGTGAAGGTAACTCAGGTACGCAGTCG,0.257
13,TCATATAGGTAAAACGTGAAAGTCGGTGTGGTAA,1.24
14,GCAGACAGGTGAAACGCAGGTAACTCACGGTGGC,-0.454
15,CGTCCAAGGTCAGAGAGGTCAGGGAATGCCGAGT,1.09
16,GCTCGGAGGACAAGCTCAGAGCTTTGTCCGTAGA,-1.84
17,TGTAGTTGGTCACGGAGGTCACACACGACGGGTA,0.915
18,CAAACTAGGTCAAGAGGTCACAGTCCGCTTCCCG,2.8
19,CAAACTAGGTCAAGAGGTCGAAGTCCGCTTCCCG,1.54
20,GCCTACGGGTCAAAGGTTATAGCATGAATAGAAT,0.254

row,Sequence,PBM binding z-score
1,TAGCCTAGGTCATGGGCCAGCATACCACGCGAAC,-0.41
2,CGAACTGGGTCATCCAGGACAGTGAATACATTGA,0.785
3,CCAGACAGGTGAAAGATAACTCAGTCTGGTACGC,0.87
4,CCTACTGGGCCATCAGGTCATTGTTATCAACGTT,0.317
5,CGAACTAGGACAAGGACAGTGAATCTCCGCACGC,-0.389
6,CAGCCTAGGTCACGGCCAGTATAGGAGGAACGTT,0.239
7,TCATATAGGTAAATGCTAGGTGAAAGCCCGATCT,0.798
8,GCTCGGACGACAAGGTCAGAGCTTTGTCCGTAGA,-0.933
9,CAAGCTAGGTCACGAAAGGTCAAAGTCGAATGAC,4.08
10,TAGGCTAGGTCATGGGCCAGTATACCACGCGAAC,0.534
11,GCAGACAGGTGAAACGCAGGTAAATCAGGGTGGC,-0.404
12,CCTTACGGGTCAAGGTTATTGCACGGGTGGTACG,0.978
13,ACTGACAGGTGATGAAGGTAACTCAGGCTATCAT,0.284
14,CAAACTAGGTCATCGGAAGGTCAAAGTCCGCATG,1.67
15,CAAACTAGGTAACGAAAGGTCAAAGTCGAATGAC,2.01
16,TCTCGGAGGACCCGAAGGTCAGAGCTTTCCAGAG,-0.281
17,AACACAGGGTCATCGTAGGCCAGAGTACGCACAG,0.823
18,AGAATGAGGTTATTAAGATCCGGGAATTGCGGTC,-0.0311
19,TCATATAGGTAAATGCTAGATGAAAGTCCGATCT,0.951
20,CCTGCTAGGTCATGGTAAGCTAATCTACAGTATG,-0.305

# Test system: RARb:RXRa (NR concentration 270 nM, RXRa partner concentration 90 nM)
# Test: as above
# Outline: as §1
row,Sequence,PBM binding z-score
1,GGAACGAGGGCAAAGCTGATAGCATCTGTCGACG,1.99
2,CCTAGCAGGACAATCTGGGTCACTCAAGGCTTGA,1.42
3,CGAACGAGGGCATGAGTCGATAGCAAATGCCGAT,1.81
4,TAGCCTAGGTCATGCGGGCCAGTAAAGTGTCGGC,3.78
5,CGTTACGGGTCACTGACAGGTTATAGCATTTGGA,3.93
6,AGAATCAGGTTACCAAAGATCAGGGAAACGCTTG,1.08
7,CCTACTGGGCCAAAAAGGTCATCGATGCCGATAA,4.53
8,ATATGTACGTTAAGGGTCATTCAGGTTGGTTCGC,3.21
9,TCTCGGAGGATACGAAGGTCAGAGCTTTCCAGAG,2.33
10,TCATATAGGTAAAGGTGAAAGTGGAACGATATGA,2.13
11,CCTGCTAGGTCAATGGCCAGCTAAAGCAGCTCGC,3.73
12,TCGGACAGGTGAAGGTAACTCAGGTACGCAGTCG,1.45
13,TCATATAGGTAAAACGTGAAAGTCGGTGTGGTAA,0.406
14,GCAGACAGGTGAAACGCAGGTAACTCACGGTGGC,0.558
15,CGTCCAAGGTCAGAGAGGTCAGGGAATGCCGAGT,5.55
16,GCTCGGAGGACAAGCTCAGAGCTTTGTCCGTAGA,0.862
17,TGTAGTTGGTCACGGAGGTCACACACGACGGGTA,3.87
18,CAAACTAGGTCAAGAGGTCACAGTCCGCTTCCCG,5.67
19,CAAACTAGGTCAAGAGGTCGAAGTCCGCTTCCCG,4.44
20,GCCTACGGGTCAAAGGTTATAGCATGAATAGAAT,4.34

row,Sequence,PBM binding z-score
1,TAGCCTAGGTCATGGGCCAGCATACCACGCGAAC,3.79
2,CGAACTGGGTCATCCAGGACAGTGAATACATTGA,3.21
3,CCAGACAGGTGAAAGATAACTCAGTCTGGTACGC,0.534
4,CCTACTGGGCCATCAGGTCATTGTTATCAACGTT,2.07
5,CGAACTAGGACAAGGACAGTGAATCTCCGCACGC,0.708
6,CAGCCTAGGTCACGGCCAGTATAGGAGGAACGTT,4.6
7,TCATATAGGTAAATGCTAGGTGAAAGCCCGATCT,0.444
8,GCTCGGACGACAAGGTCAGAGCTTTGTCCGTAGA,2.84
9,CAAGCTAGGTCACGAAAGGTCAAAGTCGAATGAC,5.61
10,TAGGCTAGGTCATGGGCCAGTATACCACGCGAAC,4.04
11,GCAGACAGGTGAAACGCAGGTAAATCAGGGTGGC,0.472
12,CCTTACGGGTCAAGGTTATTGCACGGGTGGTACG,4.12
13,ACTGACAGGTGATGAAGGTAACTCAGGCTATCAT,0.224
14,CAAACTAGGTCATCGGAAGGTCAAAGTCCGCATG,4.97
15,CAAACTAGGTAACGAAAGGTCAAAGTCGAATGAC,4.38
16,TCTCGGAGGACCCGAAGGTCAGAGCTTTCCAGAG,2.35
17,AACACAGGGTCATCGTAGGCCAGAGTACGCACAG,4.3
18,AGAATGAGGTTATTAAGATCCGGGAATTGCGGTC,1.48
19,TCATATAGGTAAATGCTAGATGAAAGTCCGATCT,0.201
20,CCTGCTAGGTCATGGTAAGCTAATCTACAGTATG,3.87

# Reference: the supplement of paper PMC6555819
